From PubChem BioAssay
Compounds with a hit are over-represented: about 2.9% of the library has one in this group of screens.
H9c2 protect: protects H9c2 cardiomyocytes from peroxide injury; 0.63% of 360,000 active; H2O2 injury protection, ATPLite, 2 h; protection from H2O2 cell death, % at 20 µM;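 active = compounds giving at least 50% protection of heart cells from peroxide-induced death in the single-dose screen, raw or plate-pattern-corrected value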
TAG inh: reduces triacylglycerol accumulation in H9c2 cells. inhibition, % at 12.5 µM. 0.66% of 230,000 active. Nile Red lipid (TAG) fluorescence; cells loaded with 200 µM oleic acid;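 active = pattern-corrected inhibition of lipid staining of at least 50% with the nuclear-stain viability signal not falling by more than 50%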
APOBEC3G inh: blocks human APOBEC3G single-stranded DNA deamination; AID 493012; 0.28% of 330,000 active; Q9HC16; recombinant A3G, ssDNA deamination FAM/TAMRA fluorescence; inhibition, % at 20 µM;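 active = inhibition of at least 40% at 20 µM, with no more than 30% in the related APOBEC3A deaminase screen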
Target sequence (Q9HC16 whole entry, looked up): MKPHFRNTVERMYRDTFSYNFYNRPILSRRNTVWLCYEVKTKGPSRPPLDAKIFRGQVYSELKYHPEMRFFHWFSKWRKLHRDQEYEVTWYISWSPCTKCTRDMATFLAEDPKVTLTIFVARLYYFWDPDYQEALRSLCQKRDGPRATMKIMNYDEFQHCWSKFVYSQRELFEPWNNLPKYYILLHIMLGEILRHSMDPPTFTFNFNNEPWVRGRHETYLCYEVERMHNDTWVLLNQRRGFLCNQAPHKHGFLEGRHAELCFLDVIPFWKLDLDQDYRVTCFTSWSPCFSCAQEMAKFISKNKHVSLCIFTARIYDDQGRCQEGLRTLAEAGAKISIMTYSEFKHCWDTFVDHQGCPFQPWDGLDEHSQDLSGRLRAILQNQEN
PfGluPho inh: PfG6PD (Plasmodium falciparum) enzyme inhibition. PfGluPho enzyme, NADPH resazurin-diaphorase fluorescence. inhibition, % at 20 µM. 0.78% of 350,000 active. AID 504690;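 active = inhibition reaching at least a set limit at 20 µM in the primary screen, cut at about 59% in these data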
A3A deaminase: inhibitors of human APOBEC3A DNA deaminase; P31941; recombinant A3A, FAM/TAMRA ssDNA deamination fluorescence; inhibition, % at 20 µM; 0.41% of 330,000 active; AID 493011;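 active = at least 40% inhibition at 20 µM here, with at most 30% in a related deaminase screen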
Target sequence (P31941 whole entry, looked up): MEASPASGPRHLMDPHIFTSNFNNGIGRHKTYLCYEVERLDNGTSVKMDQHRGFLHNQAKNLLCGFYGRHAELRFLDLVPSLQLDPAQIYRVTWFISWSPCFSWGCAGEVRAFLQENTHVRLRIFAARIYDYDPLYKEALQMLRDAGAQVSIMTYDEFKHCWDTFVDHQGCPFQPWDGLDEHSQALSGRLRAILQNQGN
NadD block: inhibitors of Staphylococcus aureus NadD; purified NadD enzyme, colorimetric absorbance read-out; inhibition, % at 20 µM; 0.78% of 360,000 active; in the data active = inhibition above about 26%
TAG conf: confirmation of triacylglycerol accumulation inhibitors; shares compounds with TAG inh; H9c2 lipid accumulation, Nile Red fluorescence; cells loaded with 200 µM oleic acid; inhibition, % at 12.5 µM; 71% of 990 active;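 active = mean inhibition across replicates of 40% or more; inactive = mean inhibition below 40%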
Each line names hits and unclear results; the compound was inactive in the other large screens (follow-up assays come after a bar, where shown); ! = a repeat was not active.

O=C(CCc1ccc(S(=O)(=O)N2CCOCC2)cc1)OCC(=O)c1ccccc1	none
COc1ccc(OC)c(/C=C/C(=O)OCC(=O)c2c(N)n(C)c(=O)n(C)c2=O)c1	TAG inh 56 | TAG conf inactive
COc1ccc(OC)c(N(CCN2C(=O)c3ccccc3C2=O)C(=O)CCl)c1	TAG inh 52 (no result: APOBEC3G inh, A3A deaminase) | TAG conf 53
CCOc1ccccc1NC(=O)CN1CCCCCC1	none (no result: TAG inh)
COC(=O)c1ccc2nc(-c3ccco3)c(Cc3cccc(F)c3)n2c1	none (no result: TAG inh, APOBEC3G inh, PfGluPho inh, A3A deaminase)
N#C/C(C(N)=O)=c1/ccc2c(c1)N1C3=C(CCCC3)CC3CCCCC31N=2 (stereo unspecified)	none (no result: H9c2 protect, TAG inh, NadD block)
CS(=O)(=O)Nc1cccc(-c2cnc3ccccc3n2)c1	none (no result: TAG inh)
CN(C)CCCn1c(=O)n(C2CCCCC2)c(=O)c2c3c(sc21)CCCCC3	TAG inh 59 | TAG conf 72
Cn1cc(C(=O)c2ccc(Cl)cc2Cl)cc1C(=O)N/N=C(\N)COc1ccccc1	none
Cc1cc(Nc2ccccc2)nc2cc(O)ccc12	none
CCCCCc1cc(=O)oc2c(C(CCN3CCN(c4ccccc4)CC3)c3ccc4c(c3)OCO4)c(OC)cc(OC)c12 (stereo unspecified)	TAG inh 65 | TAG conf 74
CCCSc1nc(SCC(=O)NCc2ccccc2)c2c3c(sc2n1)COC(C)(CC)C3 (stereo unspecified)	TAG inh 63 | TAG conf 48
Nc1ncnc2c1ncn2[C@@H]1O[C@H](CNCc2cn(CC(=O)NC3CC3)c3ccccc23)[C@@H](O)[C@H]1O	TAG inh 76 | TAG conf inactive
CCCCCc1cc(=O)oc2c(C(CCN(CC)CC)c3ccc(OC)cc3)c(OC)cc(OC)c12 (stereo unspecified)	TAG inh 73 | TAG conf 68
NC(=O)c1cc(-c2ccccc2)nc(N2CCOCC2)n1	TAG inh 52 | TAG conf 60
CN(c1ccc(C(=O)Nc2cccnc2)cc1)S(=O)(=O)c1ccc(Cl)cc1	none
COc1ccc(S(=O)(=O)N2c3cc(Cl)ccc3Oc3nc4ccccc4nc32)cc1	TAG inh 52 | TAG conf inactive
COc1cc(C(=O)Nc2nc3ccc(C)cc3s2)ccc1OCc1c(C)noc1C	TAG inh 51 | TAG conf inactive
O=C1Nc2ccccc2SC1c1ccccc1 (stereo unspecified)	none (no result: TAG inh, APOBEC3G inh, A3A deaminase)
N#Cc1cccn1-c1nccc(-c2cccs2)n1	none (no result: TAG inh)
COc1cccc(C2c3cc4c(cc3OC(N3CCOCC3)C2C)OCO4)c1O (stereo unspecified)	none (no result: APOBEC3G inh, A3A deaminase)
C(=N\Nc1nc(N2CCOCC2)nc(N2CCOCC2)n1)/c1ccco1	none (no result: H9c2 protect, TAG inh, PfGluPho inh, NadD block)
CCOC(=O)C1=C(C)NC(C)=C(C(=O)OCC)C1c1ccncc1	none (no result: APOBEC3G inh, A3A deaminase)
O=C(O/C(=C/c1ccccc1)C(F)(F)F)c1ccccc1	none (no result: APOBEC3G inh, A3A deaminase)
O=c1c2c3nc4ccccc4nc3n(/N=C/c3ccccn3)c2ncn1-c1ccccc1	TAG inh 72 | TAG conf 71
CCCc1ccc(/C=C2\C(=O)c3ccccc3C(O)=C2C(=O)OCC)cc1	none (no result: H9c2 protect, TAG inh, PfGluPho inh, NadD block)
COc1ccc(-c2nnc3ccc(SCC(=O)Nc4nccs4)nn23)cc1OC	none (no result: TAG inh)
CC(=O)N1C[C@@H](CO)[C@@H](N(C)C(=O)C2CCCCC2)C[C@H]1c1ccccc1	none (no result: TAG inh, APOBEC3G inh, PfGluPho inh, A3A deaminase)
COC(=O)[C@@H](CC(C)C)N(Cc1ccccc1)S(=O)(=O)N(Cc1ccccc1)[C@@H](CC(C)C)C(=O)OC	TAG inh 62 | TAG conf inactive
COCCS(=O)(=O)N(Cc1ccc(Br)cc1)[C@@H](C)C(=O)OC	TAG inh 53 | TAG conf inactive
CC(OC(=O)c1ccc2c(c1)OCCO2)C(=O)NC1CCCCC1C (stereo unspecified)	none
CC(C)C[C@H]1CN([C@@H](Cc2ccccc2)CN2CCC[C@@H]2CN2C(=O)C(=O)NC[C@@H]2Cc2ccc(O)cc2)C(=O)C(=O)N1CC1CCCCCC1	none (no result: TAG inh, APOBEC3G inh, PfGluPho inh, A3A deaminase)
COc1ccccc1N1CCN(C(=O)CCNS(=O)(=O)c2cc(Br)cnc2N)CC1	none (no result: TAG inh)
Cc1ccc(S(=O)(=O)NC2=C(N3CCN(c4ccccc4F)CC3)C(=O)c3ccccc3C2=O)cc1	TAG inh 68, NadD block 34! | TAG conf 78
O=C(O)C/C(=C\c1ccc2c(c1)OCO2)c1nc2ccccc2s1	none (no result: TAG inh)
CN(C)c1ncnc2c1ncn2C1OC(CO)C(O)C1O (stereo unspecified)	TAG inh 75 | TAG conf 46
CC(=O)Nc1cc(-c2cccc(C(=O)NCCO)c2)cn2c(-c3ccc(F)c(Cl)c3)cnc12	none (no result: APOBEC3G inh, PfGluPho inh, A3A deaminase)
CC(C)(C)N1C(=O)[C@H]2[C@@H](c3ccc(Br)cc3)N3C(=O)N(c4ccc(Br)cc4)C(=O)[C@@]3(Cc3ccccc3)[C@H]2C1=O	TAG inh 60 | TAG conf 54
CC1(C)CC(=O)C2=C(C1)Oc1nc3ccccc3cc1C2C(C#N)C#N (stereo unspecified)	TAG inh 81 | TAG conf 60
Cc1cnc(N=Nc2ccccc2)[nH]1	none (no result: APOBEC3G inh, A3A deaminase)
COc1cc(C(CCN2CCCCC2)c2c(OC)cc(OC)c3c(-c4ccccc4)cc(=O)oc23)cc(OC)c1OC (stereo unspecified)	TAG inh 58 | TAG conf 52
Cc1ccc(S(=O)(=O)NC2=C(N3CCN(Cc4ccccc4)CC3)C(=O)c3ccccc3C2=O)cc1	none (no result: TAG inh)
Cc1ccc(Cc2nnc(SCC(=O)Nc3ccccc3)n(N)c2=O)cc1	TAG inh 52 | TAG conf 62
Nc1nc(COC(=O)C2CCN(C(=O)c3ccc(Cl)cc3)CC2)nc(Nc2ccccc2)n1	none
Cc1ccc(S(=O)(=O)N(C)c2ccc(C(=O)NCc3ccccc3F)cc2)cc1	none
O=[N+]([O-])c1cccc(-c2cn3nc(-c4ccccc4)c(-c4ccccc4)nc3n2)c1	none
CCC(=O)Nc1ccc(C(=O)CSc2nnc(-c3ccc(NS(=O)(=O)CC)cc3)o2)cc1OC	none
COc1cccc(/C=N/NC(=O)CNC(=O)COc2ccccc2)c1O	TAG inh 51 | TAG conf inactive
CCOc1ccc(Cc2nnc(SCC(=O)Nc3ccccc3)n(N)c2=O)cc1	TAG inh 50 | TAG conf 68
NCCC(=O)N1c2ccccc2Sc2ccc(Cl)cc21	TAG inh 68 | TAG conf inactive
CC(C)c1ccc(Nc2nc(N3CCOCC3)nc(N3CCOCC3)n2)cc1	TAG inh 74 (no result: APOBEC3G inh, A3A deaminase) | TAG conf 91
